Screening data deposited in PubChem by National Center for Advancing Translational Sciences (NCATS).
In the library only some 21% were active in any assay of this set; here they are far more common.
FBPA Giardia inh = Giardia lamblia aldolase inhibition; 290,000 tested, 0.71% active; Potency, µM (titrated, usually from 59.6 µM), inactives show at the top dose activity, negative = inhibition, usual class: inhibitors; AID 2451; A8B2U2; purified Giardia FBPA; note: potency is the fitted concentration of half-maximal effect; % is set by controls: 0 for no effect and ±100 for the full control effect; nearly all actives have a fitted effect of over 55% in size
Target sequence (A8B2U2 whole entry, looked up): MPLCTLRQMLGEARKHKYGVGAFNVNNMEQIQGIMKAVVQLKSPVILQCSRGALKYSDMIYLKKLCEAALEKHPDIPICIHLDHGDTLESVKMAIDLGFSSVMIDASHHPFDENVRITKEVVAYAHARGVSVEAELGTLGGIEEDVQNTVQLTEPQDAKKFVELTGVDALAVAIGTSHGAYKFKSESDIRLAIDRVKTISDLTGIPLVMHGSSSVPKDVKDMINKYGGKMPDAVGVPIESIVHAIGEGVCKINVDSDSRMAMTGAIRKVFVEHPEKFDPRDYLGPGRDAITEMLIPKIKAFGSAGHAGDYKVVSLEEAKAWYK
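40 nM FBPA preincubated 10 min at RT with compound (up to 57.5 uM final), then substrate plus GAPDH/TPI/NAD/arsenate coupling and diaphorase/resazurin added. Fluorescence read after 20 min at RT, 525/598 nm.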
NS1 inh = blocks influenza NS1 protein function | Potency, µM (series often up to 46.1 µM), for the others: top-dose activity, positive = more growth | 270,000 tested, 0.4% active | AID 2326; calls by dose curve; note: potency is the fitted concentration of half-maximal effect; actives are rising curves; nearly all actives have a fitted effect of over 50% in size
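In this qHTS, NS1 from influenza A is expressed in budding yeast, where it slows growth. Cells are switched from glucose to 2% galactose medium (pH 6.0, -URA), treated with compound, and growth recovery is read at OD600.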
Pf growth 48h = inhibits P. falciparum growth in the first generation, 48 h. P. falciparum luciferase growth in erythrocytes, 48 h. 310,000 tested, 5.9% active. Potency, µM (titrated, usually from 28.7 µM), without a hit: at the top dose activity change, negative = inhibition, hits mostly inhibitors. AID 504832; note: potency is the fitted concentration of half-maximal effect; % is set by controls: 0 for no effect and ±100 for the full control effect
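A one-generation exposure of luciferase-tagged malaria parasites in RPMI 1640/Albumax erythrocyte culture, 37 C and 5% CO2. Inhibition is inferred from decreased luminescence after adding detection reagent.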
Cycloheximide cs = affects cycloheximide protein synthesis inhibition readout, counter-screen; 300,000 tested, 12% active; AID 2314; max response, %; cell reporter, cycloheximide protein synthesis inhibition counterscreen; in the data active = max response mostly above about 13%, no sharp cut-off; inactive = mostly below about 14%; note: read at 38.3 µM for the half of the compounds with a filed dose; 0% is about no effect
Pf growth 96h = inhibits malaria parasite growth, 96 h; P. falciparum luciferase reporter growth, 96 h; Potency, µM (highest dose often 28.7 µM), without a hit: top-dose activity change, negative = inhibition, usual class: inhibitors; 320,000 tested, 6.9% active; AID 504834; note: potency is the fitted concentration of half-maximal effect; % is set by controls: 0 for no effect and ±100 for the full control effect
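Delayed-death screen, second-generation endpoint: infected erythrocytes, 2% hematocrit, 0.05% parasitemia final; 96 hours at 37 C, 5% CO2; luciferase detection reagent; luminescence decrease equals reduced growth.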
Shiga inhibitor = inhibitors of Shiga toxin in Vero cells; Vero cells, Shiga toxin protein synthesis inhibition reporter; inhibition, % at 38.7 µM; 290,000 tested, 9.2% active; in the data active = inhibition mostly above about 28%, no sharp cut-off; inactive = mostly below about 43%; note: 0% is about no effect
Numbers without * were called inactive; ? = inconclusive; / = not tested or not shown; [ ] = dose if it differs, or a comment. Unless noted, calls come from the whole dose curve; as a rule, active = well fitted curve in the direction sought with a large enough effect; inconclusive = small, poorly fitted or top-dose-only effect, or another doubt; inactive = no such curve, though single readings can be large; an effect the other way counts as inactive or inconclusive.

SMILES	FBPA Giardia inh	NS1 inh	Pf growth 48h	Cycloheximide cs	Pf growth 96h	Shiga inhibitor
CCNc1ccc(Br)cc(C(=O)/C=C/c2ccc(Cl)cc2)c1=O	?	-30.6%	-72.0%	2.2	?	22.3
O=c1[nH]c(=O)n(C2CCCCCC2)c(O)c1C=NCc1ccc(F)cc1	-3.8%	-144.8%	?	-1.5	-1.9%	-19.8
COc1ccc(NS(=O)(=O)c2cnc[nH]2)cc1	-0.8%	/	2.8%	-2.6	5.1%	-9.2
O=S(=O)(c1cccs1)N1CCCc2ccccc21	-7.4%	-12.8%	?	-1.4	?	-3.6
CCn1c(CNC(=O)c2cccc(C)c2)nnc1SCC(=O)N1CCOCC1	/	2.3%	13.8%	-3.4	9.6%	-19.1
Cc1ccc(NCc2cc3cc4c(cc3n(CC(=O)Nc3ccc(C)cc3)c2=O)OCCO4)cc1	/	/	/	6.4	/	-12.9
CC(=O)c1c(C)[nH]c(C(=O)OCC(=O)Nc2ccc(Cl)c(S(=O)(=O)N(C)C)c2)c1C	2.9%	-12.3%	1.17µM*	2.5	6.57µM*	14.3
CCCc1cc(NCc2ccccn2)n2nc(C)c(-c3ccccc3)c2n1	-12.3%	-108.2%	2.62µM*	-0.9	13.1µM*	1.6
COCCNC(=O)c1cc2c(s1)-c1ccc(Cl)cc1SC2	7.6%	-2.2%	139.4%	43.8*	-27.6%	91.3*
COc1cccc(N=Nc2ccc(O)c3ncccc23)c1	?	-114.9%	?	12.8*	?	88.7*
CN(CC(N)=O)S(=O)(=O)c1ccc(F)cc1	-0.7%	9.4%	/	-2.5	46.9%	-10.0
CC(=O)OC[C@H]1O[C@@H](CCO/N=C2/[C@H]3O[C@@H]3[C@@H](O)[C@H]3[C@H]2CCn2c(=O)n(-c4ccccc4)c(=O)n23)C=C[C@@H]1OC(C)=O	-0.2%[12.9 µM]	/	/	/	/	/
Cc1cccc(OCCCn2c(=O)oc3ccccc32)c1	-9.6%	-31.0%	33.1%	22.3*	34.2%	50.5*
CCc1ccc(NC(=S)/N=C(\N)Nc2nc(C)c3cc(CC)ccc3n2)cc1	4.5%	17.7%	?	8.7	?	-2.9
CCCCCCCn1c(NC(=O)CC)nc2ccccc21	-16.5%	-92.6%	1.85µM*	-2.4	0.928µM*	-2.4
COc1ccc(-c2nn(-c3ccccc3)cc2CO)cc1OC	7.6%	-8.2%	13.1µM*	1.6	-11.6%	-11.1
CCOc1cc(C=C2C(=O)c3ccccc3C2=O)ccc1OCC(=O)Nc1ccc(C)cc1	-0.1%	1.3%	?	8.4	?	0.6
CSc1ccc(/C=N/N2CCN(C)CC2)cc1	-0.5%	/	340.8%	29.1*	68.2%	71.5
O=C(C1=C[C@H](C2CCCCC2)C[C@H](OCCCCO)O1)N1CCN(Cc2ccccc2)CC1	-8.9%	-8.2%	?	-2.6	?	-4.4
CCN(CC)C(=O)COc1ccc(/C=C(\C#N)S(=O)(=O)c2ccccc2)cc1OC	-2.2%	3.3%	0.7%	-3.9	9.28µM*	-13.7
O=C(NC(=S)Nc1ccc(S(=O)(=O)N2CCCC2)cc1)C1CC1	1.2%	-6.7%	?	-1.9	0.5%	1.3
Cc1c(C(=O)N(C)CCOc2ccccc2)oc2c(Cl)cccc12	/	/	?	/	-10.6%	/
c1ccc(-n2cnc3ccccc32)nc1	-2.4%	-3.6%	18.3%	11.0	-8.6%	13.3
CCOc1ccc(N=c2cc(-c3ccc(OC)cc3)oc3ccccc23)cc1	0.5%	2.3%	?	-2.7	?	-6.1
CC(C)CNC(=O)C1CCN(Cc2ccc(OCc3ccccc3)cc2)CC1	-16.2%	-30.9%	8.1%	27.2*	39.9%	79.4*
SMILES	FBPA Giardia inh	NS1 inh	Pf growth 48h	Cycloheximide cs	Pf growth 96h	Shiga inhibitor
O=C(Nc1ccccc1N1CCN(C(=O)c2ccc(Cl)cc2)CC1)c1cc2ccccc2o1	-4.3%	-38.4%	?	-2.0	/	-10.7
O=C(NC1CCCCCCC1)c1ccc2c(c1)OCO2	-12.9%	-30.9%	-60.0%	41.8*	1.7%	47.9*
Cc1ccc(S(=O)(=O)Nc2cccc(C(=O)NCc3ccc(S(N)(=O)=O)cc3)c2)cc1	10.1%	-1.5%	3.3%	-1.2	-1.8%	-13.7
N#C/C(=C\C=C\c1ccccc1)C(=O)Nc1ccccc1	0.6%	-6.6%	23.8%	15.4*	18.5%	13.3
CCN1C(=O)[C@@H]2[C@@H](c3ccc(-c4ccc(F)cc4)c(OC)c3)N3CCCC[C@@]3(C(=O)OC)[C@@H]2C1=O	/	/	10.4µM*	/	7.38µM*	/
c1ccc2c(c1)oc1c(NCCCN3CCOCC3)ncnc12	-8.7%	-15.0%	12.8%	14.0	-9.1%	33.9
Cc1nc(Nc2ccc3c(c2)OCCO3)c2c(C)c(C)sc2n1	-16.7%	/	2.9%	20.0*	38.1%	45.2
CCCc1cc(C(=O)NCC(C)C)no1	-1.7%	7.7%	/	33.2*	-26.3%	116.8*
Cc1nn(C)c(C(=O)N/N=C/c2cccc3ccccc23)c1Cl	-26.7%	8.7%	20.6%	10.7*	-12.7%	42.9*
CN(C)c1ncc2nc(-c3cccs3)c(=O)n(C[C@H]3CCCO3)c2n1	1.3%	/	/	/	/	/
CCCc1cc(C(=O)NCc2cccnc2)no1	0.6%	-2.1%	/	-1.1	-8.0%	1.1
O=c1[nH]c(/C(Cl)=C/c2cc(Cl)ccc2O)nc2cc(Cl)ccc12	4.4%	-9.3%	-23.0%	-1.1	9.28µM*	-4.7
COC(=O)[C@@]1(Cc2ccccc2)[C@H]2c3cc(C(=O)N(C)C)[nH]c3C[C@H]2CN1C(=O)c1ccccc1	-2.7%	/	/	/	/	/
COc1ccc(CCN2CC(C(=O)Nc3cc(F)ccc3F)CC2=O)cc1OC (centres undefined)	/	/	?	/	-1.1%	/
CC(C)(C)c1ccc(CSc2nnc(-c3ccccn3)n2Cc2ccco2)cc1	-10.7%	-15.5%	7.38µM*	1.5	/	-22.9
O=C(O)c1ccccc1C(=O)NCCc1c(C(=O)O)[nH]c2ccc(Cl)cc12	7.6%	0.7%	2.6%	7.1	20.4%	30.8
